High-throughput results: PubChem, several laboratories
m-calpain inh – calpain II (pig) inhibition; purified calpain II, fluorogenic peptide substrate, 30 min; inhibition, % at 16 µM; hit rate 0.37% among 220,000;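 active means inhibition above about 50%, limit read from the data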
Cl transport mod – modulates chloride dependent transport by human KCC2; Q9H2X9; KCC2 cells, thallium flux FluoZin-2 fluorescence; B-score of Tl+ flux slope (higher = more flux/activation; lower = inhibition) at 10 µM; hit rate 2.2% among 190,000; AID 1456;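 active means thallium flux slope and its plate-corrected score both differing from the plate sample mean at a set confidence after two filtering rounds, in either direction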;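 further: slope of fluorescence scaled to starting intensity during 10 to 20 s after thallium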
WT yeast gro inh – growth inhibition of WT yeast, mitochondrial fusion screen | hit rate 2.1% among 190,000 | inhibition, % at 10 µM | mitochondrial fusion phenotypic screen, WT strain; in the data active means inhibition above about 58%; tested in S. cerevisiae
Lmaj promast – inhibitors of Leishmania major promastigote growth; hit rate 9% among 200,000; Leishmania major promastigotes, resazurin fluorescence viability; inhibition, % at 10 µM; AID 1063; in the data active means inhibition above about 50%;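 further: promastigotes grown with compound for 44 hours at 28 °C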
ROMK primary – human ROMK K+ channel modulation, primary screen; B-score at 10 µM; hit rate 2% among 130,000; Tet-inducible ROMK, thallium flux fluorescence; actives lie on both sides; P48048;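 active means signal ratio slope over the read window, or its plate-corrected B-score, at least 3 SD from the plate mean, either direction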;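 further: B-score of the F/F0 ratio slope over 7 to 12 s after thallium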
Active calls of the source: *; nt = no result shown. An excerpt weighted towards active compounds, which were near 12% of everything screened.

SMILES	m-calpain inh	Cl transport mod	WT yeast gro inh	Lmaj promast	ROMK primary
CC(OC(=O)c1cccc(N2C(=O)c3ccccc3C2=O)c1)C(=O)Nc1ccc(N(C)C)cc1 (stereo not drawn)	26	-1	13	56*	nt
NC(=O)C1CCN(C(=O)c2cccc(S(=O)(=O)N3CCc4ccccc4C3)c2)CC1	-3	0.39	4	0	-0.18
CCCS(=O)(=O)N1CCN(CCCc2ccccc2)CC1	-12	nt	8	79*	nt
O=C(CCC(=O)c1cccs1)Nc1ccc(F)c(F)c1F	-49	nt	4	3	-1.6
Cc1c(-n2cc(C(=O)c3cc(F)ccc3O)cc(C#N)c2=O)c(=O)n(-c2ccccc2)n1C	-3	-0.95	-1	6	0.34
Cc1cc(C)nc(NS(=O)(=O)c2ccc(NC(=O)c3cc(-c4ccccc4)nc4ccccc34)cc2)n1	-2	-0.23	-4	67*	nt
CN(C)S(=O)(=O)c1ccc(Cl)c(NC(=O)CN2CCNC(=O)C2)c1	-22	1.2	28	-4	1.2
CCOC(=O)c1ccc(NC(=S)N(CCN2CCCCCC2)Cc2cccs2)cc1	-2	-0.29	18	96*	1.2
FC(F)(F)COc1ccc(-n2ccnc2)nn1	27	0.55	10	-2	0.74
COc1cc(C(=O)Nc2cc(C)cc(C)c2)c(-n2cnnn2)cc1OC	-35	0.086	-15	-3	nt
Fc1ccccc1NC(=S)N/N=C/c1ccccc1Br	-17	6.2*	29	-3	0.8
O=C(/C=C/Nc1ccccc1Oc1ccccc1)c1ccco1	1	0.0059	55	77*	-0.87
O=C(CCNc1ccc(F)cc1)c1ccco1	-12	-1.2	-4	97*	nt
COc1ccc(-n2ncc(N(C)n3cccc3)c(Cl)c2=O)cc1	-4	0.59	5	3	nt
COc1ccc(NS(=O)(=O)c2ccc(N3CCOCC3)c(NC(=O)c3ccc(F)cc3)c2)cc1	28	1.5	-18	72*	nt
Cc1cccc(C)c1NC(=O)/C(C#N)=C/c1cccs1	12	0.2	-16	17	nt
O=C(Nn1c(Cc2ccccc2)nc2ccccc2c1=O)c1c(O)c2cccc3c2n(c1=O)CCC3	-157	-0.38	68*	23	-0.062
O=C(c1sc2cc(F)ccc2c1Cl)N1CCN(c2ccccc2)CC1	27	-0.78	65*	-2	0.16
Cc1ccccc1Nc1nc2ccccc2s1	-6	-0.044	20	1	nt
Cc1ccc(S(=O)(=O)[N-]c2nc3ccccc3nc2-[n+]2cc(C)cc(C)c2)cc1	1	0.37	nt	nt	-0.31
O=C(O)CSCC(=O)N1CCN(S(=O)(=O)c2cc(Cl)cc(Cl)c2)CC1	-5	0.45	nt	nt	-0.062
O=C(NCCc1cccs1)c1cccs1	7	0.9	-3	-8	-0.046
CCCCN(CC)CCCNC(=O)c1cn(CC)c2ccc(S(=O)(=O)N3CCc4ccccc4C3)cc2c1=O	-18	0.23	4	98*	-1.4
CCOc1ccccc1CN1CCN(Cc2cn(C)nc2-c2ccccc2)CC1CCO (stereo not drawn)	-7	0.082	-1	1	-1.6
COc1ccccc1/C=C/C=N/NC(=O)c1ccc2nc[nH]c2c1	-23	-1.6	3	56*	1.3
SMILES	m-calpain inh	Cl transport mod	WT yeast gro inh	Lmaj promast	ROMK primary
O=C(NCc1cccnc1)c1sc2cc(Cl)ccc2c1Cl	15	-1.1	2	82*	nt
NS(=O)(=O)c1ccc(CNS(=O)(=O)c2cc(C(=O)O)ccc2Cl)cc1	-6	-0.061	-3	5	0.47
Cc1ccccc1C(=O)NC1CCN(Cc2ccccc2)CC1	-27	0.79	-11	85*	-0.035
O=C(NCc1ccc2c(c1)OCO2)c1ccc(CN2CCc3ccccc3C2)cc1	18	-1.6	4	32	nt
CC(=Nc1ccc(C)cc1C)c1sc2ccccc2c1O	2	0.48	79*	10	-0.063
Cn1nnnc1SCC(=O)NC1CCCCC1	57*	-0.0018	-10	-14	nt
Cc1cccc(C(=O)O/N=C(\N)Cc2ccc([N+](=O)[O-])cc2)c1	-6	-1.6	-4	33	-1.4
COc1c(C(=O)Nc2ccc(Cc3ccncc3)cc2)ccc2ccccc12	33	-2.9	68*	18	nt
Cc1nc(NC(=O)CC(C)C)sc1-c1csc(Nc2ccc(Cl)cc2)n1	-231	-0.12	81*	35	nt
COC(=O)[C@H](CC(C)C)NC(=O)NCc1ccc(Cl)cc1	-8	-0.9	nt	nt	nt
C#CCSc1nnc(-c2cc3c(C(F)(F)F)nn(C)c3s2)n1C	27	nt	3	-5	nt
COc1ccc(C(=O)N2CCCC(c3nc(-c4ccc(OC)c(OC)c4)no3)C2)c(OC)c1 (stereo not drawn)	34	nt	23	87*	-0.65
CCOC(=O)Cc1cc(OC)c(OC)cc1Cc1cc(OC)c(OC)cc1CC(=O)OCC	15	0.058	-20	0	-0.22
CCCCN(CCCC)C1=Nc2ccccc2N/C1=C(/C#N)C(=O)OCC	7	0.28	68*	23	nt
CCN(CC)c1nc(-c2ccccc2)ncc1S(=O)(=O)c1ccc(C)cc1	5	-0.7	62*	14	0.98
COc1cc2cccc(OC)c(=O)c2c(O)c1OC	7	-1.4	-16	4	0.28
S=C1NC2(CCCC2)N=C1c1ccccc1	-18	2.3	11	3	-1.8
CCOC(=O)C(O)(CC(=O)c1ccc(Cl)cc1)C(=O)OCC	-9	1.2	-3	-5	0.61
O=C(NCCN1C(=O)S/C(=C\c2cccnc2)C1=O)C1=NN(c2ccccc2)C(=O)CC1	-28	1.1	-7	6	-0.49
Clc1ccc(Cn2c(/C=C/c3ccco3)nc3ccccc32)cc1	-42	-0.19	76*	50*	-1.8
O=c1c2ccccc2nc(SCCN2CCOCC2)n1CCc1ccccc1	-19	0.8	23	4	-0.33
CCOC(=O)CNS(=O)(=O)c1cc(-c2n[nH]c(=O)c3ccccc23)ccc1C	-19	nt	-34	5	0.47
C(=N\Nc1ncnc2sc3c(c12)CCC3)/c1ccncc1	16	-1	-2	66*	-1.4
CCn1cc(C(=O)NC2CCC(C)CC2)c(=O)c2cc(S(=O)(=O)N3CCCCC3)ccc21 (stereo not drawn)	-47	-0.48	7	76*	nt
CC(C)c1ccc2[nH]c(O)c(N=NC(=O)c3cccc(S(=O)(=O)N4CCCCC4)c3)c2c1	-47	-0.51	2	99*	nt
COc1ccc(/C=N/NC(=O)CN(C2=NS(=O)(=O)c3ccccc32)c2ccccc2)cc1	-8	0.32	-7	56*	0.35
Nc1cc(-c2ccc(Br)cc2)nn1Cc1ccccc1	-9	-0.56	-7	78*	-1.6
Nn1c(SCc2ccc(Br)cc2)nnc1-c1ccncc1	-19	0.04	-5	5	0.16
